{"source": "PubChem BioAssay (NCATS)", "note": "Several values for one entry are separate records, joined by “and”; a condition that tells them apart may be missing. Identical values can stand only once. Activity calls are given as the source filed them. The call rests on the fitted dose curve. Potency means the concentration at half of the fitted maximal effect."}
{"assay": "qHTS drug screen for cell cycle checkpoint inhibitors in PARPi-resistant BRCA-mutant ovarian cancer cell lines. (AID 1963452)", "conditions": "PEO1/OlaR viability, CellTiter-Glo luminescence, 96 h", "in_short": "(§1)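 PEO1, PEO4 and PEO1/OlaR ovarian cancer cells, 600 per well, exposed 96 h at 37C to a dilution series. Viability read by CellTiter-Glo luminescence, normalized to DMSO and empty wells; activity summarized as Z-AUC.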"}
{"molecule": "CN(C)C(N)=NC(=N)N", "outcome": "inactive"}
{"molecule": "CCS(=O)(=O)Nc1ccc(Oc2ccc(F)cc2F)c(-c2cn(C)c(=O)c3[nH]ccc23)c1", "Potency": "0.0389 µM (active)"}
{"molecule": "CCC(=C/[C@H](C)C/C=C/C(C)=C/[C@@H](C)C(=O)[C@@H](C)[C@H](O)[C@@H](C)C/C(C)=C/C(=O)O)/C=C/[C@@H]1OC(=O)C=C[C@@H]1C", "Potency": "6.92 µM (active)"}
{"assay": "qHTS drug screen for cell cycle checkpoint inhibitors in PARPi-resistant BRCA-mutant ovarian cancer cell lines. (AID 1963452)", "conditions": "PEO1/OlaR viability, CellTiter-Glo luminescence, 96 h; hits give low values", "in_short": "as §1"}
{"molecule": "CN(C)Cc1ccc(S(=O)(=O)n2ccc(/C=C/C(=O)NO)c2)cc1", "Z-AUC": "0.736 (inactive)"}
{"molecule": "CO[C@@H]1[C@@H](O)[C@H](O)[C@@H](n2c3c(Cl)cccc3c3c4c(c5c6cccc(Cl)c6[nH]c5c32)C(=O)NC4=O)O[C@H]1CO", "Z-AUC": "-0.593 (inactive)"}
{"molecule": "CC(C)n1c(/C=C/[C@H](O)C[C@H](O)CC(=O)O)c(-c2ccc(F)cc2)c2ccccc21", "Z-AUC": "1.2 (inactive)"}
{"molecule": "OCCOc1ccc(/C(=C(/CCCl)c2ccccc2)c2ccccc2)cc1", "Z-AUC": "-0.111 (inactive)"}
{"molecule": "C=CC(=O)N[C@H]1CCOC[C@H]1Nc1ncc2cc(-c3c(Cl)c(OC)cc(OC)c3Cl)ccc2n1", "Z-AUC": "1.21 (inactive)"}
{"molecule": "O=C(Nc1cnccc1Cl)N1CCN(Cc2ccc3c(c2)OC(F)(F)O3)CC1", "Z-AUC": "0.437 (inactive)"}
{"molecule": "CN(C)CCOc1ccc(-c2nc(-c3ccc4c(c3)CC/C4=N\\O)c(-c3ccncc3)[nH]2)cc1", "Z-AUC": "-0.892 (inactive)"}
{"molecule": "COC(=O)N(CC(=O)O)Cc1cccc(OCc2nc(-c3ccc(Cl)cc3)oc2C)c1", "Z-AUC": "1.24 (inactive)"}
{"molecule": "COc1ccc(S(=O)(=O)NCc2ccc(C(=O)NCCc3ccc(Cl)cn3)cc2)cc1", "Z-AUC": "-2 (inactive)"}
{"molecule": "CN1C[C@@H]2c3ccccc3Oc3ccc(Cl)cc3[C@H]2C1", "Z-AUC": "1.28 (inactive)"}
{"molecule": "NC(=S)N/N=C/c1ncccc1N", "Z-AUC": "0.978 (inactive)"}
{"molecule": "CC[C@@H](Oc1cccc(CN(CCCOc2ccc(OC)cc2)c2nc3ccccc3o2)c1)C(=O)O", "Z-AUC": "1.26 (inactive)"}
{"molecule": "C[C@H]1CN(C2COC2)CCN1c1ccc(Nc2cc(-c3ccnc(N4CCn5c(cc6c5CC(C)(C)C6)C4=O)c3CO)cn(C)c2=O)nc1", "Z-AUC": "-0.103 (inactive)"}
{"molecule": "C/C=C(/C)C(=O)O[C@H]1C(C)=CC23C(=O)C(C=C(CO)[C@@H](O)[C@]12O)[C@H]1[C@@H](C[C@H]3C)C1(C)C", "note": "(stereo partly specified)", "Z-AUC": "-0.0624 (inactive)"}
{"molecule": "COc1cc(=C2C=c3ccccc3=N2)[nH]/c1=C/c1[nH]c(C)cc1C", "Z-AUC": "0.716 (inactive)"}
{"molecule": "C[C@@H]1Cc2c([nH]c3ccccc23)[C@@H](c2c(F)cc(/C=C/C(=O)O)cc2F)N1CC(C)(C)F", "Z-AUC": "-0.309 (inactive)"}
{"molecule": "Cc1cc(Oc2ccc3nc(COc4ccc(CC5SC(=O)NC5=O)cc4)n(C)c3c2)cc(C)c1N", "note": "(stereo unspecified)", "Z-AUC": "-0.262 (inactive)"}
{"molecule": "CC#CC(=O)N1CC[C@@H](n2c(=O)n(-c3ccc(Oc4ccccc4)cc3)c3c(N)ncnc32)C1", "Z-AUC": "1.04 (inactive)"}
{"molecule": "CN1C(=O)N(c2cc(Cl)cc(Cl)c2)C(=O)[C@]12CN(Cc1cc(C(=O)O)cs1)C[C@H]2c1ccc(C#N)cc1", "Z-AUC": "0.948 (inactive)"}
{"molecule": "N#CCC1(n2cc(-c3ncnc4[nH]ccc34)cn2)CN(C2CCN(C(=O)c3ccnc(C(F)(F)F)c3F)CC2)C1", "Z-AUC": "-0.205 (inactive)"}
{"molecule": "Cc1cc(O)c(-c2ccc([C@@H](C)CN)cc2)c2c1[nH]c(=O)c1sccc12", "Z-AUC": "-2.55 (inactive)"}
{"molecule": "CCC(=O)OCC(=O)C1(OC(=O)CC)C(C)CC2C3CCC4=CC(=O)C=CC4(C)C3(F)C(O)CC21C", "note": "(stereo unspecified)", "Z-AUC": "0.365 (inactive)"}
{"molecule": "N#C/C(=C1/Nc2ccccc2S1)c1ccnc(OCc2ccc(CN3CCOCC3)cc2)n1", "Z-AUC": "0.822 (inactive)"}
{"molecule": "NC(=O)c1cnc2[nH]ccc2c1NC1C2CC3C[C@H]1CC(O)(C3)C2", "note": "(stereo partly specified)", "Z-AUC": "0.584 (inactive)"}
{"molecule": "CN(C(=O)CNC(=O)/C=C/c1cccc(Cl)c1)C1CCS(=O)(=O)CC1", "Z-AUC": "-0.555 (inactive)"}
{"molecule": "COc1cc(N2CCN(C)CC2)ccc1Nc1ncc2c(n1)N(C)c1ccccc1C(=O)N2C", "Z-AUC": "-0.347 (inactive)"}
{"molecule": "CN1CCN(c2ccc(Nc3ncc4cc(C#N)c(=O)n(C5CCCC5)c4n3)cc2)CC1", "Z-AUC": "-0.464 (inactive)"}
{"molecule": "C=C1/C(=C\\C=C2/CCC[C@]3(C)[C@@H]([C@H](C)CCCC(C)(C)O)CC[C@@H]23)C[C@@H](O)C[C@@H]1O", "Z-AUC": "0.612 (inactive) and 1.13 (inactive)"}
{"molecule": "O=c1cc(N2CCOCC2)oc2c(-c3ccc4c(c3)OCCO4)csc12", "Z-AUC": "-0.839 (inactive)"}
{"molecule": "CO[C@H]1/C=C/O[C@@]2(C)Oc3c(C)c(O)c4c(O)c(c5c(c4c3C2=O)=NC2(CCN(CC(C)C)CC2)N=5)NC(=O)/C(C)=C/C=C/[C@H](C)[C@H](O)[C@@H](C)[C@@H](O)[C@@H](C)[C@H](OC(C)=O)[C@@H]1C", "Z-AUC": "1.28 (inactive)"}
{"molecule": "CC/C(=C(/c1ccc(O)cc1)c1ccc(OCCNC)cc1)c1ccccc1", "Z-AUC": "0.452 (inactive)"}
{"molecule": "C[C@@H](O)[C@@H]1NC(=O)[C@H](CCCCN)NC(=O)[C@@H](Cc2c[nH]c3ccccc23)NC(=O)[C@H](Cc2ccccc2)NC(=O)[C@@H](NC(=O)[C@H](N)Cc2ccccc2)CSSC[C@@H](C(=O)N[C@H](CO)[C@@H](C)O)NC1=O", "Z-AUC": "0.896 (inactive)"}
{"molecule": "O=C(CCc1ccc(O)cc1)c1c(O)cc(O)cc1O[C@@H]1O[C@H](CO)[C@@H](O)[C@H](O)[C@H]1O", "Z-AUC": "0.341 (inactive)"}
